Calb biofilm kill = clotrimazole potentiators killing Candida biofilms, primary screen, with clotrimazole, Alamar Blue; C. albicans biofilm + clotrimazole; inhibition, % at 6 µM; 0.14% of 85,000 active; AID 834, 2007;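 active = inhibition above 20%; inactive = inhibition below 20%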;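 also: preformed 24 hr biofilms exposed to compound for 48 hr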
Mac1 fbg enh = enhancers of CD11b/CD18 adhesion to fibrinogen, primary screen, K562 cells, luminescence. Integrin beta-2 (Homo sapiens) + Integrin alpha-M (Homo sapiens), P05107+P11215. ATPlite luminescence. activation, % at 10 µM. 0.07% of 93,000 active. AID 1499, 2009;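 active = 10 µM primary screen giving 50% or more activity, confirmed by 40% or more on retest at that dose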
Target sequence (P05107 whole entry, looked up, other chains not shown): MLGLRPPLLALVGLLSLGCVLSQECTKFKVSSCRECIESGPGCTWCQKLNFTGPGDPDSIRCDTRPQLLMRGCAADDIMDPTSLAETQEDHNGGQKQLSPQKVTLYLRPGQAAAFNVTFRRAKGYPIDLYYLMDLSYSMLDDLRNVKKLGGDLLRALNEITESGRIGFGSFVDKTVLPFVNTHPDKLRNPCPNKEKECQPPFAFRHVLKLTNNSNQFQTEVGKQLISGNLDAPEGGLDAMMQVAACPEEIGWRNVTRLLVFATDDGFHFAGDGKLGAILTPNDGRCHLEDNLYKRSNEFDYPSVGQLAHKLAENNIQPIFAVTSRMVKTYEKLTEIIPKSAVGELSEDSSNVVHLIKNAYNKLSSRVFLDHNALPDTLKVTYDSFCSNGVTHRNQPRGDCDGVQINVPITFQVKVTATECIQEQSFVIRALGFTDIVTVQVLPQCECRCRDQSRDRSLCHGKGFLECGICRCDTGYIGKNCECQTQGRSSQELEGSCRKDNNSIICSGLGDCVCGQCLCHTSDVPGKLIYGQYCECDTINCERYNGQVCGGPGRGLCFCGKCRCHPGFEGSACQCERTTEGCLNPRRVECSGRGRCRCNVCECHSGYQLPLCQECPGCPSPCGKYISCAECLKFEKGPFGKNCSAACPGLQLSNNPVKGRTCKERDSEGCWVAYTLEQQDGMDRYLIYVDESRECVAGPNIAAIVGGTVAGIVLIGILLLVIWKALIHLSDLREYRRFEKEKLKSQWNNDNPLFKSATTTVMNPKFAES
PLK1 inh = human PLK1 kinase inhibitors, primary screen, biochemical, TR-FRET | Serine/threonine-protein kinase PLK1 (Homo sapiens), P53350 | recombinant PLK1 kinase, TR-FRET peptide phosphorylation | inhibition, % at 10 µM | 0.53% of 97,000 active | AID 619, 2007;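 active = inhibition of 50% or more in the single-concentration screen; inactive = inhibition below 50%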
Plk1 PBD FP = Plk1 polo box domain binding inhibitors, primary screen, biochemical, fluorescence polarization; Serine/threonine-protein kinase PLK1 (Homo sapiens), P53350; inhibition, %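 (tested at about 20 µM)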; Plk1 PBD phosphopeptide binding; 0.13% of 97,000 active; AID 693, 2007; in the data active = inhibition above about 34%, passing the limit was not always enough
Mac1 fbg inh = inhibitors of CD11b/CD18 adhesion to fibrinogen, primary screen, K562 cells, luminescence; Integrin beta-2 (Homo sapiens) + Integrin alpha-M (Homo sapiens), P05107+P11215; ATPlite luminescence; Mn2+ added to activate the integrin; inhibition, % at 10 µM; 0.54% of 93,000 active;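 active = primary inhibition of 50% or more at 10 µM, then 40% or more on retest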
Numbers stand for hits. This is a sample that favours compounds with a hit; in the whole collection about 1.1% have one here.

Screening Cc1cccc(N2CCN(C(=O)c3c(C)nn(Cc4ccccc4Cl)c3C)CC2)c1C returned Calb biofilm kill inactive, Mac1 fbg enh inactive, PLK1 inh inactive, Plk1 PBD FP inactive and Mac1 fbg inh 52.
Screening Cc1ccc(C(=O)CC(Nc2ccc(F)cc2)c2ccccc2)cc1 (stereo not given) returned Mac1 fbg enh inactive and Mac1 fbg inh inactive.
For Cc1c(Cl)cccc1N1CC(C(=O)Nc2nccs2)CC1=O (stereo not given) the results were Calb biofilm kill inactive, Mac1 fbg enh inactive, PLK1 inh 53, Plk1 PBD FP inactive and Mac1 fbg inh inactive.
Cc1ccc(NC(=S)Nc2ccc(Cl)c(Cl)c2)c(OC(F)F)c1 was read as Mac1 fbg enh inactive and Mac1 fbg inh inactive.
For Cc1cc(C)c2nc(SC(C)C#N)cc(C)c2c1 (stereo not given) the results were Calb biofilm kill inactive, Mac1 fbg enh inactive, PLK1 inh inactive, Plk1 PBD FP inactive and Mac1 fbg inh inactive.
Cc1snc(S(=O)(=O)/C(C#N)=N/Nc2cccc(C(F)(F)F)c2)c1C#N was read as Calb biofilm kill inactive, Mac1 fbg enh inactive, PLK1 inh inactive, Plk1 PBD FP inactive and Mac1 fbg inh 90.
`CN(Cc1cccs1)c1ncnc2sccc12` gave Mac1 fbg enh inactive, PLK1 inh inactive, Plk1 PBD FP inactive and Mac1 fbg inh 89.
For COc1ccc2c(c1)C(=NN)c1cc(OC)ccc1-2 the results were Calb biofilm kill inactive, PLK1 inh inactive and Plk1 PBD FP inactive.
For CCS(=O)(=O)NCc1csc(-c2ccccc2)n1 the results were Calb biofilm kill 25.1, Mac1 fbg enh inactive and Mac1 fbg inh inactive.
Screening C=CC(=O)NCCCc1cc(C(C)(C)C)c(O)c(C(C)(C)C)c1 returned Mac1 fbg enh inactive and Mac1 fbg inh inactive.
Cc1sc2nc3c(C(=O)N4CCN(c5ncccn5)CC4)cccn3c(=O)c2c1C was read as Calb biofilm kill inactive.
Screening O=C(OCc1ccccc1)c1cn(-c2ccccc2)nc1-c1ccncc1 returned Calb biofilm kill inactive, Mac1 fbg enh inactive, PLK1 inh inactive, Plk1 PBD FP inactive and Mac1 fbg inh inactive.
`Brc1ccc(-c2nc3ncccn3c2NC2CCCCC2)o1` gave Calb biofilm kill inactive, Mac1 fbg enh inactive, PLK1 inh inactive, Plk1 PBD FP inactive and Mac1 fbg inh inactive.
O=c1[nH]c(CN2CCN(C/C=C/c3ccccc3)CC2)nc2cc(Cl)ccc12 was read as Calb biofilm kill inactive, Mac1 fbg enh inactive, PLK1 inh 69, Plk1 PBD FP inactive and Mac1 fbg inh inactive.
For Cc1cc(C)c(S(=O)(=O)N2CCC(C(=O)NCc3ccc(Cl)cc3Cl)CC2)c(C)c1 the results were Calb biofilm kill 69, Mac1 fbg enh inactive, PLK1 inh inactive, Plk1 PBD FP inactive and Mac1 fbg inh inactive.
For Cc1sc2nc(SCC(=O)NCc3cccs3)[nH]c(=O)c2c1C the results were Calb biofilm kill inactive, Mac1 fbg enh inactive, PLK1 inh 52, Plk1 PBD FP inactive and Mac1 fbg inh inactive.
For CSc1nnnn1-c1ccc(C(=O)O)cc1 the results were Calb biofilm kill inactive, Mac1 fbg enh inactive, PLK1 inh inactive, Plk1 PBD FP inactive and Mac1 fbg inh inactive.
CCSc1nc(-c2cccs2)nc2c1c(=O)n(C)c(=O)n2C was read as Calb biofilm kill inactive.
For O=C(O)c1ccc(-n2nnnc2SCc2ccccc2F)cc1 the results were Calb biofilm kill inactive, Mac1 fbg enh inactive, PLK1 inh 59, Plk1 PBD FP inactive and Mac1 fbg inh inactive.
For Cc1c2cc(O)c(=O)cc-2oc2cc(O)c(O)cc12 the results were Mac1 fbg enh inactive, PLK1 inh inactive, Plk1 PBD FP 130 and Mac1 fbg inh inactive.
For COC(=O)c1ccc(/C(O)=C(\C#N)c2nc3ccccc3s2)cc1 the results were Calb biofilm kill inactive, Mac1 fbg enh inactive, PLK1 inh inactive, Plk1 PBD FP inactive and Mac1 fbg inh 103.1.
For Cc1ccc(N2C(=O)[C@@H]3C(C(=O)CCN4C(=O)c5ccccc5C4=O)=NN[C@@H]3C2=O)cc1 the results were Mac1 fbg enh inactive and Mac1 fbg inh inactive.
O=c1[nH]c(SCc2nc3c(cnn3-c3ccccc3)c(=O)[nH]2)nc2ccccc12 was read as PLK1 inh inactive and Plk1 PBD FP inactive.

Screening results (PubChem)
